Rows were chosen to be rich in hits. Some 18% of all compounds tested hit in one or more screens of this group.
VDR inhibitor = Inhibitors of the vitamin D receptor (VDR): qHTS; VDR-SRC2-3 peptide fluorescence polarization, 2 h; Potency, µM, for inactives: max response, negative = inhibition, most hits filed as inhibitors; 400,000 compounds, 0.93% hits; AID 504847, 2011
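FP read-out; VDR + SRC2-3 coactivator peptide; 23 nl compound by pintool; 2 h RT incubation; reagents held at 4 deg C, protected from light.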
DT40 TDP1 CPT = qHTS for Inhibitors of human tyrosyl-DNA phosphodiesterase 1 (TDP1): qHTS in cells in presence of CPT; AID 686979, 2013; Potency, µM (doses to about 46.2 µM), without a hit: top-dose activity change, negative = growth inhibition, actives largely listed as inhibitors; chicken DT40 Tdp1-/-;hTDP1 cells + 20 nM CPT, ATP luminescence, 48 h; 420,000 compounds, 12% hits; also: nearly all actives have a fitted effect of over 55% in size
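Cell growth measured by CellTiter-Glo luminescence after a minimum 48 h, 37 C compound exposure with 20 nM CPT in Tdp1-knockout DT40 cells stably expressing hTDP1, seeded 400/well; qHTS titration format.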
DT40 TDP1 no CPT = qHTS for Inhibitors of human tyrosyl-DNA phosphodiesterase 1 (TDP1): qHTS in cells in absence of CPT | DT40 Tdp1-/- hTDP1 cells, no CPT, ATP luminescence, 48 h | AID 686978, 2013 | Potency, µM (series often up to 46.2 µM), without a hit: at the top dose activity change, negative = growth inhibition, hits mostly inhibitors | 420,000 compounds, 15% hits; also: nearly all actives have a fitted effect of over 55% in size
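Luminescent ATP content (CellTiter-Glo) served as the growth readout. Knockout chicken DT40 cells expressing human TDP1 were exposed to compounds without camptothecin for a minimum 48 hr at 37 °C.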
PLK1 PBD block = qHTS for Inhibitors of PLK1-PDB (polo-like kinase 1 - polo-box domain): Primary Screen | 360,000 compounds, 2.8% hits | Serine/threonine-protein kinase PLK1 (Homo sapiens), P53350 | Potency, µM, inactives show max response, negative = inhibition, most hits filed as inhibitors | Plk1 PBD binding of FITC phosphopeptide, fluorescence polarization | AID 720504, 2013; also: series mostly up to about 57 µM; nearly all actives have a fitted effect of over 65% in size
KAT2A inh = qHTS Assay for Inhibitors of GCN5L2. Histone acetyltransferase KAT2A (Homo sapiens), Q92830. GCN5L2 HAT assay, ThioGlo1 CoA-SH fluorescence. Potency, µM (series often up to 58.9 µM), for inactives: at the highest dose activity change, negative = inhibition, most hits filed as inhibitors. 390,000 compounds, 0.21% hits
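Fluorescence readout, Ex340nm/Em540nm: ThioGlo1 (50uM final) reacts with free CoA thiol released as 20nM GCN5L2 acetylates H3(1-25) peptide (75uM) using acetyl-CoA (70uM). Compound and enzyme sat 15 min beforehand; 20 min room-temperature reaction.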
TDP1 inh = qHTS Assay for Inhibitors of Tyrosyl-DNA Phosphodiesterase (TDP1) | recombinant TDP1, AlphaScreen DNA substrate cleavage | Tyrosyl-DNA phosphodiesterase 1 (Homo sapiens), Q9NUW8 | Potency, µM (highest dose often 130 µM), without a hit: at the top dose activity change, negative = inhibition, hits mostly inhibitors | 350,000 compounds, 0.28% hits; also: nearly all actives have a fitted effect of over 40% in size
Target sequence (Q9NUW8 whole entry, looked up): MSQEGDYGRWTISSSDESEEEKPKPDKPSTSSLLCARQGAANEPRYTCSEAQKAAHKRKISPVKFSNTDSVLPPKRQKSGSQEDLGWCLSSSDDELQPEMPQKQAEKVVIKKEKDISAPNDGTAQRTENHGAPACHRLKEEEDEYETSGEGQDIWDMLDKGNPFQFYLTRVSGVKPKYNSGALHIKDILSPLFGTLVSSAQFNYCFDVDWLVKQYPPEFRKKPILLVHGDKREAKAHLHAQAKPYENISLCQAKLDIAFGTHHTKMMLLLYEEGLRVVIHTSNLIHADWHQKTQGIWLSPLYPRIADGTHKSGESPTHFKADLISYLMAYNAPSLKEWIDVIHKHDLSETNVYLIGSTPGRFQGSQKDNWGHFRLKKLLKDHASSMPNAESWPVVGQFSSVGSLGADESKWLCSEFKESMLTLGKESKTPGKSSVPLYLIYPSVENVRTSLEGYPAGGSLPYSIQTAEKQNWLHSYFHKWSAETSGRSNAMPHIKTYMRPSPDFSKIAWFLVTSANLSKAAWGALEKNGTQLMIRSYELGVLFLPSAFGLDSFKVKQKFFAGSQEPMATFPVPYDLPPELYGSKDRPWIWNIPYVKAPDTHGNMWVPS
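Steps: enzyme plus compound, 15 min RT; add biotin/phosphotyrosine-FITC oligonucleotide (15 nM final), react 5 min; add donor/acceptor beads (10 ug/ml final), 10 min; read AlphaScreen. Tdp1 at 1 nM final.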
The depositor's hits bear a star; ? = inconclusive; nt = no result shown; [ ] = another dose, or the depositor's remark. Calls follow the shape of the dose curve; as a rule, active = well fitted curve in the direction sought with a large enough effect; inconclusive = small, poorly fitted or top-dose-only effect, or another doubt; inactive = no such curve, though single readings can be large; an effect the other way counts as inactive or inconclusive. % is scaled to controls: 0 for no effect and ±100 for the full control effect; potency is read from the fitted curve at half-maximal effect.

SMILES | VDR inhibitor | DT40 TDP1 CPT | DT40 TDP1 no CPT | PLK1 PBD block | KAT2A inh | TDP1 inh
Cc1cccc(CNc2nc(-c3ccc4c(c3)OCO4)nc3ccccc23)c1 | -3.4% | ? | 23.1µM* | nt | -21.8% | nt
CCOc1cc(CNC(=O)CSc2n[nH]c(-c3ccccc3)n2)cc(OCC)c1OCC | 9.2% | 20.6µM* | ? | nt | -4.8% | 5.4%
CCC[C@H]1CN(c2ccc(OC)cc2)C(=O)[C@@H]1CC(=O)NC | nt | 0.7% | -1.4% | -5.3% | nt | nt
CC1(C)CC2CC(C)(CN2C(=O)Cc2ccccc2)C1 (stereo unspecified) | 9.1% | -26.2% | ? | -9.7% | 0.2% | 0.0%
CCN(Cc1ccccc1)S(=O)(=O)c1ccc(-c2coc(C)n2)cc1 | 2.6% | 13µM* | 23.1µM* | nt | -27.4% | -3.3%
Cc1cc(C)c2cc(CN(Cc3nnnn3C3CCCCC3)CC3CCCO3)c(=O)[nH]c2c1 (stereo unspecified) | -3.4% | ? | 13µM* | -2.2% | -9.0% | 5.2%
CC(C)(Oc1ccc(Cl)cc1)C(=O)Nc1nc2ccc(S(C)(=O)=O)cc2s1 | -13.3% | ? | ? | nt | -5.4% | -4.2%
Cc1cccc(CNc2ncncc2-c2cccnc2)c1 | -19.1% | -6.5% | -11.4% | nt | -11.0% | nt
COc1ccc(S(=O)(=O)N2c3ccccc3OCC2CC(=O)O)cc1 (stereo unspecified) | ? | ? | 29.1µM* | 21.2µM* | 19.7% | nt
Cc1ccc2c(c1)c1nnc(SCC(=O)N3CCCc4ccccc43)nc1n2CC(=O)O | 25.9% | -29.4% | -25.2% | -2.7% | 0.1% | 0.0%
CCO[C@H]1[C@H](NC(=O)c2cccnc2)c2ccccc2C12CCN(C(=O)c1cc(C)n(C)n1)CC2 | nt | -8.3%[9.04 µM] | -9.6% | nt | nt | nt
O=C1C(CSCc2ccccc2)NC(=S)N1c1ccccc1 (stereo unspecified) | -29.4% | 2.91µM* | 4.61µM* | -13.8% | -3.3% | 8.4%
O=C(OCC(=O)N1CCCc2ccccc21)c1ccccc1NCCO | -3.4% | -23.0% | ? | 1.2% | -2.2% | 3.3%
Cc1ccc(NS(=O)(=O)c2ccc3[nH]c4c(c3c2)CCCCCC4)cc1Cl | 9.1% | ? | ? | nt | -6.1% | 7.7%
O=C(c1ccco1)N1CCC2(CC1)CCN(c1ccncc1)CC2 | 3.7% | ? | 20.6µM* | nt | 0.9% | nt
COC(=O)c1c(NC(=O)c2nc3nc(C)cc(C(F)F)n3n2)sc2c1CCC2 | 13.7% | ? | 16.4µM* | -7.8% | -1.7% | -4.0%
Clc1cccc(Cl)c1CNc1ccc(N2CCCC2)cc1 | ? | 6.51µM* | 16.4µM* | ? | 2.6% | 8.6%
CC(C)(C)c1ccc(OCCCCCCN2CCNCC2)cc1 | -13.4% | 18.4µM* | 8.2µM* | -6.7% | nt | nt
NCCCCc1ccc2ccc3cccc4ccc1c2c34 | 4.0% | 16.4µM* | ? | -0.4% | -8.3% | -0.6%
CC(C)c1ccc(CNCCSc2nnnn2C)cc1 | 1.6% | -7.2% | -17.2% | nt | 1.0% | 11.0%
COC(=O)[C@@]12C[C@@H](CC(=O)N3CCC(c4ccccc4)CC3)C(=O)N(CCc3ccc(OC)c(OC)c3)C1=CCC(C)(C)C2 | nt | ? | ? | -2.4% | nt | nt
O=C(c1ccc2c3c(cccc13)CC2)C1CCCN(C(=O)c2cccnc2)C1 (stereo unspecified) | -6.7% | 11.6µM* | 20.6µM* | 1.1% | 2.3% | 2.6%

Screening results as filed in PubChem BioAssay.
